Source: PubChem BioAssay (EPA / NIEHS)
Calls of active or inactive are those of the source. The calls were made as follows: active = hit-call score of the fitted dose curve at least 0.9, where 1 is the maximum; inactive = score below 0.9.

Columns and labels:
Conditions in all cases: mRNA level, 48 h; actives raise or lower the signal
[1] = read-out: Tumor necrosis factor receptor superfamily member 6 (Homo sapiens) (UniProt P25445); assay: LTEA_HepaRG_FAS: Life Technologies and Expression Analysis (LTEA) Assay for Fas cell surface death receptor (FAS) using HepaRG (AID 2283447)
Procedure, shortened: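 Differentiated HepaRG cells in serum-free induction medium were exposed 48 h to 8 half-log concentrations up to 100 uM in 0.5% DMSO, in duplicate. FAS mRNA was measured by qRT-PCR normalised to ACTB, GAPDH and POLR2A; bidirectional fit versus DMSO.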

[2] = read-out: Fatty acid synthase (Homo sapiens) (UniProt P49327); assay: LTEA_HepaRG_FASN: Life Technologies and Expression Analysis (LTEA) Assay for Fatty Acid Synthase (FASN) using HepaRG (AID 2283448)
Procedure, shortened: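 Differentiated HepaRG cells in serum-free induction medium exposed 48 h in duplicate to eight half-log concentrations, top 100 uM, 0.5% DMSO. FASN mRNA by qRT-PCR normalised to ACTB, GAPDH, POLR2A; bidirectional fit versus DMSO.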

[3] = read-out: Cyclin D2 (CCND2), CCND2 (gene 894); assay: LTEA_HepaRG_CCND2: Life Technologies and Expression Analysis (LTEA) Assay for Cyclin D2 (CCND2) using HepaRG (AID 2283449);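 also: CCND2 transcript measured by TaqMan qRT-PCR and normalised to three housekeeping genes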
Procedure, shortened: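 Chemicals in 0.5% DMSO, eight half-log concentrations from 100 uM top, were applied in duplicate for 48 h to human HepaRG cells in serum-free induction medium. CCND2 mRNA by TaqMan qRT-PCR, normalised to ACTB/GAPDH/POLR2A; bidirectional fit versus DMSO.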

[4] = read-out: Cyclin Dependent Kinase Inhibitor 1A (CDKN1A), CDKN1A (gene 1026); assay: LTEA_HepaRG_CDKN1A: Life Technologies and Expression Analysis (LTEA) Assay for Cyclin Dependent Kinase Inhibitor 1A (CDKN1A) using HepaRG (AID 2283450)
Procedure, shortened: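 HepaRG, 48 h dosing, 8-pt half-log series from 100 uM top, 0.5% DMSO vehicle, duplicates. Readout: TaqMan qRT-PCR of CDKN1A transcript, housekeeping-normalized (ACTB, GAPDH, POLR2A). Up/down curve fit relative to DMSO.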

[5] = read-out: Cyclin D1 (CCND1), CCND1 (gene 595); assay: LTEA_HepaRG_CCND1: Life Technologies and Expression Analysis (LTEA) Assay for Cyclin D1 (CCND1) using HepaRG (AID 2283451);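 as to AC50: TaqMan qRT-PCR transcript level normalised to ACTB GAPDH and POLR2A housekeeping genes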
Procedure, shortened: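 qRT-PCR (Fluidigm 96.96 array) read-out of transcript level, housekeeping-normalized (ACTB/GAPDH/POLR2A). HepaRG cells, 48 h chemical exposure, 8-point half-log series from 100 uM, 0.5% DMSO vehicle; gain or loss relative to DMSO baseline.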

[6] = read-out: catalase (CAT), CAT (gene 847); assay: LTEA_HepaRG_CAT: Life Technologies and Expression Analysis (LTEA) Assay for catalase (CAT) using HepaRG (AID 2283452)
Procedure, shortened: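 HepaRG cells in serum-free induction medium, 0.5% DMSO vehicle, exposed 48 h in duplicate over 8 half-log concentrations from 100 uM. CAT mRNA measured by qRT-PCR, normalized to ACTB, GAPDH, POLR2A; bidirectional fit versus DMSO.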

[7] = read-out: flavin-containing dimethylaniline monooxygenases 3 (FMO3), FMO3 (gene 2328); assay: LTEA_HepaRG_FMO3: Life Technologies and Expression Analysis (LTEA) Assay for flavin-containing dimethylaniline monooxygenases 3 (FMO3) using HepaRG (AID 2283453)
Procedure, shortened: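 Differentiated HepaRG cells in serum-free induction medium, exposed 48 h in duplicate to 8 half-log concentrations up to 100 uM in 0.5% DMSO. FMO3 mRNA by qRT-PCR, normalized to ACTB, GAPDH, POLR2A; bidirectional fit vs DMSO.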

[8] = read-out: Cytochrome P450 (CYP1A1), CYP1A1 (gene 1543); assay: LTEA_HepaRG_CYP1A1: Life Technologies and Expression Analysis (LTEA) Assay for Cytochrome P450 (CYP1A1) using HepaRG (AID 2283454)
Procedure, shortened: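 qRT-PCR read-out: CYP1A1 transcript normalized to three housekeeping genes, fitted bidirectionally against 0.5% DMSO vehicle baseline. Human HepaRG cells, 48 h chemical exposure, 8-point half-log series topping at 100 uM.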

[9] = read-out: CFLAR gene, CFLAR (gene 8837); assay: LTEA_HepaRG_CFLAR: Life Technologies and Expression Analysis (LTEA) Assay for CFLAR gene using HepaRG (AID 2283455)
Procedure, shortened: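 Differentiated HepaRG cells in serum-free induction medium were exposed 48 h in duplicate to eight half-log concentrations up to 100 uM in 0.5% DMSO; mRNA measured by TaqMan qRT-PCR, normalized to ACTB, GAPDH, POLR2A; bidirectional fitting versus DMSO.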

[10] = read-out: Forkhead box O1 (FOXO1), FOXO1 (gene 2308); assay: LTEA_HepaRG_FOXO1: Life Technologies and Expression Analysis (LTEA) Assay for Forkhead box O1 (FOXO1) using HepaRG (AID 2283456)
Procedure, shortened: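 Differentiated HepaRG cells, in serum-free induction medium with 0.5% DMSO, exposed 48 h in duplicate to 8-point half-log series from 100 uM. FOXO1 mRNA measured by TaqMan qRT-PCR, normalized to ACTB, GAPDH, POLR2A; bidirectional fit versus DMSO.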

[11] = read-out: growth arrest and DNA damage 45 (GADD45A), GADD45A (gene 1647); assay: LTEA_HepaRG_GADD45A: Life Technologies and Expression Analysis (LTEA) Assay for growth arrest and DNA damage 45 (GADD45A) using HepaRG (AID 2283458)
Procedure, shortened: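 Differentiated HepaRG cells exposed 48 h in serum-free induction medium to 8 concentrations, top 100 uM in half-log steps, 0.5% DMSO. GADD45A mRNA quantified by qRT-PCR, normalized to ACTB, GAPDH and POLR2A; bidirectional fit versus DMSO.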

[12] = read-out: Forkhead box O3 (FOXO3), FOXO3 (gene 2309); assay: LTEA_HepaRG_FOXO3: Life Technologies and Expression Analysis (LTEA) Assay for Forkhead box O3 (FOXO3) using HepaRG (AID 2283459)
Procedure, shortened: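 Differentiated human HepaRG cells, 48 h post-plating, exposed in duplicate for 48 h in serum-free induction medium; 8-point half-log series from 100 uM in 0.5% DMSO. FOXO3 mRNA by TaqMan qRT-PCR, normalized to ACTB/GAPDH/POLR2A; bidirectional fit versus DMSO.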

[13] = read-out: ABC Transporter (ABCB1), ABCB1 (gene 5243); assay: LTEA_HepaRG_ABCB1: Life Technologies and Expression Analysis (LTEA) Assay for ABC Transporter (ABCB1) using HepaRG (AID 2283460)
Procedure, shortened: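 HepaRG cells exposed in duplicate for 48 h in serum-free induction medium to eight half-log concentrations up to 100 uM in 0.5% DMSO. ABCB1 mRNA quantified by qRT-PCR, normalised to ACTB, GAPDH and POLR2A; fitted bidirectionally versus DMSO.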

[14] = read-out: ABC Transporter (ABCC3), ABCC3 (gene 8714); assay: LTEA_HepaRG_ABCC3: Life Technologies and Expression Analysis (LTEA) Assay for ABC Transporter (ABCC3) using HepaRG (AID 2283462)
Procedure, shortened: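 qRT-PCR read-out of ABCC3 transcript, normalized to three housekeeping genes (ACTB, GAPDH, POLR2A), after 48 h chemical exposure of human HepaRG cells. Eight half-log concentrations, highest 100 uM, in 0.5% DMSO; gain or loss fitted relative to DMSO baseline.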

[15] = read-out: ABC Transporter (ABCB11), ABCB11 (gene 8647); assay: LTEA_HepaRG_ABCB11: Life Technologies and Expression Analysis (LTEA) Assay for ABC Transporter (ABCB11) using HepaRG (AID 2283463)
Procedure, shortened: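 Differentiated human HepaRG cells in serum-free induction medium, dosed in duplicate for 48 h. Eight-point half-log series from 100 uM in 0.5% DMSO; ABCB11 mRNA by qRT-PCR, normalized to ACTB, GAPDH, POLR2A, fitted bidirectionally versus DMSO.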

[16] = read-out: ABC Transporter (ABCC2), ABCC2 (gene 1244); assay: LTEA_HepaRG_ABCC2: Life Technologies and Expression Analysis (LTEA) Assay for ABC Transporter (ABCC2) using HepaRG (AID 2283464)
Procedure, shortened: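 qRT-PCR (TaqMan, Fluidigm array) read-out of ABCC2 mRNA, normalized to three housekeeping genes. Differentiated HepaRG cells were treated 48 h in serum-free induction medium with 8-point half-log series from 100 uM in 0.5% DMSO; curves fitted bidirectionally relative to DMSO.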

[17] = read-out: Broad substrate specificity ATP-binding cassette transporter ABCG2 (Homo sapiens) (UniProt Q9UNQ0); assay: LTEA_HepaRG_ABCG2: Life Technologies and Expression Analysis (LTEA) Assay for ABC Transporter (ABCG2) using HepaRG (AID 2283465)
Procedure, shortened: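 Differentiated HepaRG cells were exposed for 48 h in serum-free induction medium to 8 half-log concentrations, top 100 uM, in 0.5% DMSO. ABCG2 mRNA was measured by qRT-PCR, normalized to ACTB, GAPDH and POLR2A, with bidirectional fitting versus DMSO.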

[18] = read-out: ATP-citrate lyase (ACLY), ACLY (gene 47); assay: LTEA_HepaRG_ACLY: Life Technologies and Expression Analysis (LTEA) Assay for ATP-citrate lyase (ACLY) using HepaRG (AID 2283466)
Procedure, shortened: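 Differentiated HepaRG cells exposed 48 h in serum-free induction medium to eight half-log concentrations up to 100 uM in 0.5% DMSO, duplicates. Transcript measured by Fluidigm TaqMan qRT-PCR, normalized to ACTB, GAPDH, POLR2A; bidirectional fit versus DMSO.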

Measured: AC50

Chain of Broad substrate specificity ATP-binding cassette transporter ABCG2 (Homo sapiens) (Q9UNQ0 whole entry, looked up): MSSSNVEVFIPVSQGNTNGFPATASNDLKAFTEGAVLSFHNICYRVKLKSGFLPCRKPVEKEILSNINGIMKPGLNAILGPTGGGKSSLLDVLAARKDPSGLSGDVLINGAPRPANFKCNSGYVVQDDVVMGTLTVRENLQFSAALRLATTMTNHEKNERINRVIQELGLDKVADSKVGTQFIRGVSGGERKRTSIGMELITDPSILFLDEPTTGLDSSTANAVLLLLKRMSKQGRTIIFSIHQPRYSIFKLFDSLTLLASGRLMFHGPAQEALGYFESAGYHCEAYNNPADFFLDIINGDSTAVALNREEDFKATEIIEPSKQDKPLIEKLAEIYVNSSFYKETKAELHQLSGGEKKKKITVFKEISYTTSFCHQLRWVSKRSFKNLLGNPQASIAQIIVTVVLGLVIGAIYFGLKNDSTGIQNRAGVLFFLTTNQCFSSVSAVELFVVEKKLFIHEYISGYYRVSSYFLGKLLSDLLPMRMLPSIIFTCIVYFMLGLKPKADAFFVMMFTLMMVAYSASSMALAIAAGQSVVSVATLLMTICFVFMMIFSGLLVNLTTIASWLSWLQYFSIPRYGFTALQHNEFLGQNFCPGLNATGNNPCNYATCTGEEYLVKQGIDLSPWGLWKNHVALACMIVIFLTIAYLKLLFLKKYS
Chain of Fatty acid synthase (Homo sapiens) (P49327 whole entry, looked up): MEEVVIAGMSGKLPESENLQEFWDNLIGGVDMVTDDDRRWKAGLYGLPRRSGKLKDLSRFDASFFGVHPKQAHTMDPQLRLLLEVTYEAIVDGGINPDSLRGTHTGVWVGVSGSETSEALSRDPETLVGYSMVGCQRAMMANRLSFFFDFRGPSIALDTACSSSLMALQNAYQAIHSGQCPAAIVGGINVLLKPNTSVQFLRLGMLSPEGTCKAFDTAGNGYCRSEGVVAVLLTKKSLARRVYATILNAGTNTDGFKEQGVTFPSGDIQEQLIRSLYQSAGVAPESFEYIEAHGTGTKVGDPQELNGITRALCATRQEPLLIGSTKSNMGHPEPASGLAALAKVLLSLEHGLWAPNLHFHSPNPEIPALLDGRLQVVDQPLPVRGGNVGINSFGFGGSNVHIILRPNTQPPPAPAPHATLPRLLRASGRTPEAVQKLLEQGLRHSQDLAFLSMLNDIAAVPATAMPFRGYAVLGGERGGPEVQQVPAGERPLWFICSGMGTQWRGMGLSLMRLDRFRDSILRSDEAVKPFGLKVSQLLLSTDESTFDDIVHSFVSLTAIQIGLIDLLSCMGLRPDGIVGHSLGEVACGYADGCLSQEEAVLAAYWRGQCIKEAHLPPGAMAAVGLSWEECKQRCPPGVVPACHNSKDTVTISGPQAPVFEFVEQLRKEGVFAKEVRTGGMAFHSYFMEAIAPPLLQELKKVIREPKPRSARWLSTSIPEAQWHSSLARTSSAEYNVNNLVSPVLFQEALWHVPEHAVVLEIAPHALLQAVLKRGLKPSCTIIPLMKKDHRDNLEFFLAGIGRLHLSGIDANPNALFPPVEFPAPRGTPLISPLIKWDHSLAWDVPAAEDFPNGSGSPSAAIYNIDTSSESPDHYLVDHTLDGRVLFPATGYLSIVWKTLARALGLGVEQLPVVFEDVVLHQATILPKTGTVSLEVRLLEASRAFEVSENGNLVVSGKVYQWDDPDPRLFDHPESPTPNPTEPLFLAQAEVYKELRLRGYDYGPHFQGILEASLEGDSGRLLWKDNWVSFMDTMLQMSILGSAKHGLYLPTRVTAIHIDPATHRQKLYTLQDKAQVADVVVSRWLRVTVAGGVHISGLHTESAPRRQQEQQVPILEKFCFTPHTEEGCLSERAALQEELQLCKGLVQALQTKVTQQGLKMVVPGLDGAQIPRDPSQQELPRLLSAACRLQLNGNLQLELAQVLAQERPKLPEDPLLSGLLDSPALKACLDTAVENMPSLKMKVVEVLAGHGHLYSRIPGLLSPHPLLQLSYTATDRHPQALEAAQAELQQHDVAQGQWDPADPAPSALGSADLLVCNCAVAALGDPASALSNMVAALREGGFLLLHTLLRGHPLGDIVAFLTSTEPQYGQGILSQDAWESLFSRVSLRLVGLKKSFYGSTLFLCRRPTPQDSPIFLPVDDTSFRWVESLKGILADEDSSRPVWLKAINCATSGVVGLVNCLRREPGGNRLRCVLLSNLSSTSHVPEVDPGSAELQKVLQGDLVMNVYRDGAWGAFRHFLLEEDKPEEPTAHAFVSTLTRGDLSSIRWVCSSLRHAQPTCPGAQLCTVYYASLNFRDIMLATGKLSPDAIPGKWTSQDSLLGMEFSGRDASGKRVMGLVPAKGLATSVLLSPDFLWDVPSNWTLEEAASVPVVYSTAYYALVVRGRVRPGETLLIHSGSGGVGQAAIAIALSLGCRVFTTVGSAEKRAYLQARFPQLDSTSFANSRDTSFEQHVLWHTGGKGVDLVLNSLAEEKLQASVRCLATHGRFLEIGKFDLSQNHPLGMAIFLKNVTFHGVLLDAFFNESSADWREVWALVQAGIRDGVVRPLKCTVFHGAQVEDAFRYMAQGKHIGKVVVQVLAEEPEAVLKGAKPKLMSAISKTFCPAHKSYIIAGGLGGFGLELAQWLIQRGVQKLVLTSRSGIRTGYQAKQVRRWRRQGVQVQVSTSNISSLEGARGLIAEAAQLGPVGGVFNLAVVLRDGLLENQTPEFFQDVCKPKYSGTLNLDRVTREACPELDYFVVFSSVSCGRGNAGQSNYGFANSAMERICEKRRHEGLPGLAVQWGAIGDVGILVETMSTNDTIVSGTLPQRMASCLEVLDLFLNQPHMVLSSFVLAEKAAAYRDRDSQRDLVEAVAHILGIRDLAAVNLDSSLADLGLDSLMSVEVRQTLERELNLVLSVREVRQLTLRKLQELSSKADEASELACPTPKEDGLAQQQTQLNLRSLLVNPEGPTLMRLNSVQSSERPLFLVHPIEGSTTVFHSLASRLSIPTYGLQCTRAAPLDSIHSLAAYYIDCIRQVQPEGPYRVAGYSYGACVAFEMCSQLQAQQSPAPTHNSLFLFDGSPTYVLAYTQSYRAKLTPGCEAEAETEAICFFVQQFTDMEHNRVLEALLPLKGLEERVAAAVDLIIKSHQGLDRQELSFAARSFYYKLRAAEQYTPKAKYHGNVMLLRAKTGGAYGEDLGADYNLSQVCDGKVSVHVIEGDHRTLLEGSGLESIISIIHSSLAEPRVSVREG

CSc1nnc(C(C)(C)C)c(=O)n1N
inactive: all assays above

Nc1c(Cl)cc([N+](=O)[O-])cc1Cl
active: [2] 16.9 µM | [5] 50 µM | [6] 41.4 µM | [7] 50 µM | [8] 7.36 µM | [9] 17.7 µM | [11] 78.9 µM | [12] 7.33 µM | [13] 31.1 µM | [15] 37.4 µM | [16] 84.2 µM | [17] 80.4 µM
inactive: [1] | [3] | [4] | [10] | [14] | [18]

CCCOCC(=Nc1ccc(Cl)cc1C(F)(F)F)n1ccnc1
active: [2] 50 µM | [6] 37.6 µM | [7] 73 µM | [8] 12.8 µM | [9] 50 µM | [10] 50 µM | [12] 40 µM | [13] 80.5 µM | [15] 17.6 µM | [16] 78.4 µM | [17] 15.8 µM | [18] 88.6 µM
inactive: [1] | [3] | [4] | [5] | [11] | [14]

COc1cc(OC)nc(Sc2cccc(Cl)c2C(=O)O)n1
not listed: [3]
inactive: all other assays above
